# SW480 rerep = inducers of DNA re-replication in SW480 colon cancer cells; Potency, µM (top dose mostly 46.1 µM), inactives show top-dose re-replication activation, hits mostly activators; SW480 DNA re-replication, Hoechst DNA content imaging, 48 h; actives 1.8% (n = 340,000); also: potency is read from the fitted curve at half-maximal effect; % of control where 0% means no effect; nearly all actives have a fitted effect of over 55% in size
#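 Hoechst fluorescence of nuclei (405 nm excitation, 500-530 nm emission) measured by plate-scanning imager after 48 hr compound exposure at 37 C; re-replication scored as increased number of nuclei with elevated intensity.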
# MCF10A rerep = DNA re-replication induction in MCF 10a cells | MCF 10A DNA re-replication, Hoechst nuclear intensity, 48 h | Potency, µM (doses to about 46.1 µM), for inactives: at the highest dose activity, positive = re-replication, actives largely listed as activators | actives 2.9% (n = 350,000) | AID 624296; also: potency is read from the fitted curve at half-maximal effect; % of control where 0% means no effect; nearly all actives have a fitted effect of over 50% in size
# uPA surface inh = blocks generation of uPA at the cell surface. actives 0.31% (n = 330,000). Potency, µM (series often up to 38.3 µM), without a hit: at the top dose activity change, negative = inhibition, usual class: inhibitors. cell surface uPA generation assay, qHTS; active = well fitted inhibition curve with a large enough effect; inconclusive = small, poorly fitted or top-dose-only effect; inactive = no such curve, though single readings can be large or run the other way; tested in mouse RAW 264.7 cells; also: potency is read from the fitted curve at half-maximal effect; % is scaled to controls: 0 for no effect and ±100 for the full control effect; nearly all actives have a fitted effect of over 55% in size
# Giardia kill = kills Giardia lamblia; Giardia lamblia trophozoite viability; actives 0.15% (n = 340,000); activity change, % at 7.66 µM, hits read low; in the data active = activity change below about -80%; inconclusive = between about -30% and that limit;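 also: parasites exposed to compound for two days anaerobically before the ATP read; % is scaled to controls: 0 for no effect and ±100 for the full control effect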
#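 Trophozoite viability was measured as ATP-dependent luminescence, read 15-30 min after reagent addition. Before that, parasites at 100 cells/well were exposed to compounds for 48 h, anaerobically, at 37 deg C.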
# Active calls of the source: *; ? = inconclusive; / = not tested or not shown; [ ] = dose if it differs, or a comment. Rows were chosen to be rich in hits. Some 4.3% of all compounds tested hit in one or more screens of this group. Unless noted, calls follow the shape of the dose curve; as a rule, active = well fitted activation curve with a large enough effect; inconclusive = small, poorly fitted or top-dose-only effect; inactive = no such curve, though single readings can be large or run the other way.
SMILES,SW480 rerep,MCF10A rerep,uPA surface inh,Giardia kill
Cc1cc(C)c2nc(-c3cccc(Cl)c3)c(C)c(C(=O)N3CCOCC3)c2c1,35.9%,2.7%,9.8%,-7.4
O=C(Nc1nc2ccccc2s1)NC1CCCCC1,-20.1%,?,7.94µM*,-6.7
CCc1nnc(NC(=O)CCS(=O)(=O)c2ccc(C)cc2)s1,1.4%,129.6%,-9.3%,-12.5
COc1cc2oc(=O)cc(-c3ccc(-c4ccc(N(C)C)cc4)cc3)c2c(OC)c1OC,-27.2%,1.03µM*,11.0%,0.1
CCc1ccc(/C=C/c2c([N+](=O)[O-])c(=O)n(C)c(=O)n2C)cc1,?,13µM*,6.31µM*,-3.8
CCOC(=O)C1(CCOC)CCN(C/C=C/c2ccccc2OC)CC1,7.3%,1.4%,-28.4%,20.0
COc1ccc(C(CNC(=O)c2ccc(-c3cccc(C(F)(F)F)c3)o2)N2CCOCC2)cc1 (configuration not stated),10.4%,?,-1.7%,0.7
C=CCOc1cccc(/C=C/c2nc3ccccc3c(=O)[nH]2)c1,?,29.4%,?,-10.8
CC(C)CCCCCCc1ccc(O)cc1,10.4%,29.9µM*,/,/
COC(=O)C(C(=O)OC)C(CC(=O)c1ccc(C)cc1)c1cc(OC)c(OC)c(OC)c1 (configuration not stated),19.9%,?,-24.6%,-27.4
COc1cc(C(=O)NNC(=S)Nc2ccc(S(N)(=O)=O)cc2)cc(OC)c1OC,0.3%,19.3%,-7.7%,-9.6
CCCCNc1nc2ccccc2[nH]1,-9.0%,-4.8%,-0.3%,13.5
COC1OC2COC(c3ccccc3)OC2C(OC(C)=O)C1OC(C)=O (configuration not stated),-0.7%,-1.5%,8.0%,-9.3
COc1ccc(NC(=O)c2ccc3c(c2)S(=O)(=O)N=C2CCCCCN23)cc1S(N)(=O)=O,?,-14.3%,9.5%,13.8
O=C(NCCc1ccc(OC(F)F)cc1)C1CC(=O)N(c2ccc3c(c2)OCCO3)C1 (configuration not stated),2.6%,1.3%,-13.7%,17.4
Cc1ccc(S(=O)(=O)Nc2ccccc2/C=N/c2nc3ccccc3n2C)cc1,5.0%,13µM*,-19.9%,2.9
CCCc1cc(=O)oc2c3c(c4c(c12)OC(C)(C)C=C4)OC(C)C(C)C3O (configuration not stated),-3.4%,10.3µM*,1.41µM*,9.9
COc1cc(C2CC(c3cccnc3)=NN2c2ccc(F)cc2)cc(OC)c1OC (configuration not stated),8.2µM*,?,-0.7%,-3.2
CC(=O)Nc1cccc2cc(O)ccc12,0.6%,-38.8%,1.8%,-23.7
COc1ccccc1NS(=O)(=O)c1cccc(C(=O)N2CCN(C/C=C/c3ccccc3)CC2)c1,12.4%,7.2%,12.1%,-14.9
CC(NC(=O)OCc1ccccc1)C(=O)Oc1cc2oc(=O)cc(-c3ccccc3)c2cc1Cl (configuration not stated),?,18.4µM*,1.3%,7.7
CN1c2ccc(Cl)cc2C(=O)NC1c1ccc([N+](=O)[O-])s1 (configuration not stated),41.8%,11.6µM*,0.7%,?
O=S(=O)(Nc1cccc(-c2ccc(N3CCCCCC3)nn2)c1)c1ccc(F)cc1,?,14.6µM*,-12.5%,-18.5
COC(=O)C1=C(O)/C(=C\c2ccc(OCC(=O)Nc3ccc(OC)cc3)cc2)N=C1C,14.6µM*,?,-3.4%,-0.8
COc1ccccc1Cn1c(=O)c2ccccc2n2c(SCc3csc(C)n3)nnc12,10.5%,25.4%,-6.0%,-11.8
SMILES,SW480 rerep,MCF10A rerep,uPA surface inh,Giardia kill
CC(=O)c1c(N2CCN(c3ccccc3)CC2)nc(=S)n(-c2ccccc2)c1C,13.2%,20.6µM*,-3.0%,-6.7
COc1ccccc1C(=O)NCCC(=O)Nc1ccc(S(=O)(=O)N2CC(C)CC(C)C2)cc1 (configuration not stated),-4.3%,12.1%,-18.1%,-26.9
Cc1cc(CC(=O)O)c(C)n1-c1ccc(Cl)cc1,4.2%,-1.7%,/,/
COc1ccc(C2CC(c3ccccc3)=NN2c2ccccc2)c(C(=O)O)c1OC (configuration not stated),?,18.4µM*,/,-10.6
CCc1ccc(C2c3[nH]c4ccccc4c3CCN2C(=O)c2cc(C)nn2C)cc1 (configuration not stated),?,23.1µM*,-19.6%,-19.5
CC(=O)Nc1cc2c(cc1[N+](=O)[O-])-c1ccccc1C2O (configuration not stated),?,18.4µM*,-9.7%,?
O=C(Nc1cccc(Cl)c1)Nc1ccccc1C(=O)O,16.8%,9.0%,8.91µM*,-5.4
COc1ccc(/C=N\NC(=O)c2ccccc2F)cc1COc1ccc(F)cc1F,11.6µM*,?,-19.3%,7.1
N#C/C(=C(/O)c1ccco1)c1nc2ccccc2s1,-9.3%,?,-29.5%,-29.8
COc1ccc(/C=N/NC(=O)c2ccoc2C)cc1COc1c(C)cccc1C,?,7.08µM*,-12.1%,20.5
COCC(=O)Nc1ccc2c(c1)OCC(=O)N2Cc1ccc(C)cc1,5.4%,23.1µM*,?,-3.4
COc1ccccc1N1CCN(S(=O)(=O)CCNC(=O)Cc2ccc(F)cc2)CC1,?,8.0%,7.08µM*,-3.3
O=C1CCN(CC2CCCCC2)C=C1C(=O)c1ccccc1,?,3.9%,-1.6%,-12.0
CCn1c(O)c(N=NC(=O)CNC(=O)Cc2ccccc2)c2ccccc21,-2.6%,-1.6%,2.1%,-5.0
O=C(O)c1cnn(-c2nc(-c3ccc(Br)cc3)cs2)c1C(F)(F)F,-29.7%,-2.8%,14.6%,-4.7
NC(=O)c1oc2ccccc2c1NC(=O)c1ccc([N+](=O)[O-])o1,?,?,-3.7%,-88.1*
Cc1ccccc1/C=N/Nc1ccnc2cc(Cl)ccc12,?,18.4µM*,-11.4%,?
O=C(Nc1ccc(-c2nc3ncccc3o2)cc1)c1ccc([N+](=O)[O-])o1,2.31µM*,2.91µM*,-12.0%,-93.7*
O=[N+]([O-])c1ccc(Oc2cccnc2)c([N+](=O)[O-])c1,?,5.8µM*,-6.0%,10.6
O=C(NC(NC(=S)Nc1c(Cl)cc(Cl)cc1Cl)C(Cl)(Cl)Cl)OCc1ccccc1 (configuration not stated),?,13µM*,-7.1%,8.5
COc1ccc(C(CNC(=O)CCNS(=O)(=O)c2ccc(C)cc2)N2CCOCC2)cc1 (configuration not stated),5.17µM*,12.1%,-6.9%,11.2
O=C(CCCCCNC(=O)c1ccccc1)N/N=C/c1ccco1,-2.8%,1.4%,-3.4%,1.5
COC(=O)c1scc(C#N)c1N/N=C(\C#N)S(=O)(=O)c1ccc(Cl)cc1,-9.8%,13µM*,-3.5%,-1.4
c1ccc(CSc2nnc(-c3ccccc3)c(-c3ccccc3)n2)cc1,?,8.2µM*,7.4%,4.3
CN(C)Cc1ccccc1Sc1cccc2ccccc12,?,13µM*,-1.2%,2.9
O=C(c1cc([N+](=O)[O-])ccc1Cl)N1c2ccccc2Sc2ccccc21,?,18.4µM*,-17.7%,17.8
Cc1cc(N2CCN(C)CC2)nc2ccc(NC(=S)NCCN3CCc4ccccc4C3)cc12,?,?,?,3.0
CN(C)c1nc(C(=O)NN)nc(N(C)C)n1,16.0%,3.66µM*,2.8%,-0.3

# Screens as filed in PubChem.
